In PubChem BioAssay (NCATS):
Inconclusive results are not listed. Calls of active or inactive are those of the source. Unless noted, calls follow the shape of the dose curve; as a rule, active = well fitted curve in either direction with a large enough effect (not every such curve was filed as active); inconclusive = small, poorly fitted or top-dose-only effect, or another doubt; inactive = flat fitted curve, though single readings scatter.

Columns and labels:
[1] = NFAT Signaling Pathway (AID 444); settings: Jurkat NFAT-bla M1, carbachol, beta-lactamase ratio, 5 h; at 7.69 µM (top of the series) unless noted;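 also: carbachol stimulus at about its EC50 of 1 µM final; % is scaled to controls: 0 for no effect and ±100 for the full control effect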
Method in brief: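 Jurkat cells with NFAT-driven β-lactamase reporter and co-expressed M1 receptor, stimulated with carbachol (final 1 uM, ~EC50), compound titration, 5 h at 37 °C. CCF4 loaded 1 h at RT; 460/530 nm ratio gave %activity and AC50.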

[2] = biological target: Glucocorticoid receptor (Homo sapiens) (UniProt P04150); test: GR-GFP Redistribution (AID 450;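 active = compounds whose dose series gives a full or clear partial fitted curve of increased nuclear translocation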; also: potency is read from the fitted curve at half-maximal effect); settings: U2OS GR-GFP nuclear translocation, laser cytometry, 2 h
Glucocorticoid receptor (Homo sapiens), sequence (P04150 whole entry, looked up, the tested form may be a part): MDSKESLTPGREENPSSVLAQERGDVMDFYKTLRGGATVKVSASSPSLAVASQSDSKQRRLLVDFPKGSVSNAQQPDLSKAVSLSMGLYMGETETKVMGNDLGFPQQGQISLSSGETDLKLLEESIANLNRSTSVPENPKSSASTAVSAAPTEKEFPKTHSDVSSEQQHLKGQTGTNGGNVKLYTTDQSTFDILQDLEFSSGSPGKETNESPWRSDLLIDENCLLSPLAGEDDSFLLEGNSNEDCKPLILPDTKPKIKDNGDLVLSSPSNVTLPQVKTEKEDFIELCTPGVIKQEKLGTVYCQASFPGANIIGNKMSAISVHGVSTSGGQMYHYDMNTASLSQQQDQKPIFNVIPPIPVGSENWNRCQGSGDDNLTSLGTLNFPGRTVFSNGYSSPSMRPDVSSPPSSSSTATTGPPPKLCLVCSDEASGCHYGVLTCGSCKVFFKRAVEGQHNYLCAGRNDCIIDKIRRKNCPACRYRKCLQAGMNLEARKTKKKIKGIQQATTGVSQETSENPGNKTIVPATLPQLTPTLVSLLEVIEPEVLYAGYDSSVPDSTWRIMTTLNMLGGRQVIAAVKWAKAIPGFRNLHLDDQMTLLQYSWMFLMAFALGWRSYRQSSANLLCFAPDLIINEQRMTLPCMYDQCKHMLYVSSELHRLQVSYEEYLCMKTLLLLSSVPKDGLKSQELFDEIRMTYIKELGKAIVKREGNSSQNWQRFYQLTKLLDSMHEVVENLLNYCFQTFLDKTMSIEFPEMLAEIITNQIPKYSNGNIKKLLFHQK

[3] = biological target: Glucocorticoid receptor (Homo sapiens) (UniProt P04150); test: GR-EFC Redistribution (AID 451; calls by dose curve; also: potency is read from the fitted curve at half-maximal effect); settings: CHO-K1 GR-EFC translocation, beta-gal luminescence, 2 h
Method in brief: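 CHO-K1 cells expressing nuclear EA and GR-ED fragments of b-gal; compounds titrated up to 46 uM final, 2 h at 37 C. GR nuclear translocation read as complemented b-gal luminescence after 1 h RT detection.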

[4] = biological target: Mitogen-activated protein kinase 10 (Mus musculus) (UniProt Q61831); test: JNK3 AlphaScreen Assay (AID 530);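 also: kinase came from lysate of stimulated human HepG2 cells; signal reports phosphorylation of biotinylated GST-cJun 1-79 at Ser73 with 10 µM ATP; % is scaled to controls: 0 for no effect and ±100 for the full control effect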
Method in brief: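 qHTS format: compounds tested as titrations against IL-1beta/TNF-alpha-activated HepG2 lysate JNK3 with biotin-GST-cJun substrate and 10 uM ATP at room temperature. Loss of anti-phospho-cJun AlphaScreen signal indicates inhibition.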

[5] = biological target: 3',5'-cyclic-AMP phosphodiesterase 4B (Homo sapiens) (UniProt Q07343); test: qHTS Assay for Inhibitors of PDE-IV (AID 607; active = well fitted activation curve with a large enough effect in the main read-out, with a control signal flat, not every such curve was filed as active; also: % of control where 0% means no effect)
3',5'-cyclic-AMP phosphodiesterase 4B (Homo sapiens), sequence (Q07343 whole entry, looked up): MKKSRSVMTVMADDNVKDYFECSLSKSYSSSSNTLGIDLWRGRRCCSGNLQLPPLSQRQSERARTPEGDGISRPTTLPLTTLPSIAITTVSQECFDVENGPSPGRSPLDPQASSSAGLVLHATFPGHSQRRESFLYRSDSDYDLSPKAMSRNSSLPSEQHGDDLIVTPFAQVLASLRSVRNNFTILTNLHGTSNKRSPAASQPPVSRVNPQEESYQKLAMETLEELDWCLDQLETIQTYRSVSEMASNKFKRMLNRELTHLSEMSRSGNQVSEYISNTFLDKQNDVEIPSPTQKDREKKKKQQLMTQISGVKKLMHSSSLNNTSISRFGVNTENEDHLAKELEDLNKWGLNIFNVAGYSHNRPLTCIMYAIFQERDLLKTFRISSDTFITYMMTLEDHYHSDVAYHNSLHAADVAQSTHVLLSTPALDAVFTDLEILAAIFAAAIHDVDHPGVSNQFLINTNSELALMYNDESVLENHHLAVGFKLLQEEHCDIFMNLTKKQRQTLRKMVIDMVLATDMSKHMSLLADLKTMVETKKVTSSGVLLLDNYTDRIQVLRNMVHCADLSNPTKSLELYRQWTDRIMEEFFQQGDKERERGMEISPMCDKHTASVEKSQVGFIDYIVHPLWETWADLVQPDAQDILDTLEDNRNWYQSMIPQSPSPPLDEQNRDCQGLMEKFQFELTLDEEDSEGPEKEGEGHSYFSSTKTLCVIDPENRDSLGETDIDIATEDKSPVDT
Method in brief: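 Live HEK293 cells with a modified cyclic nucleotide-gated (CNG) channel report intracellular cAMP via membrane-potential dye fluorescence (ex 535/em 590 nm). Endogenous PDE-IV was targeted. Compounds were tested at up to 22.9 uM final; RO 20-1724 100 uM served as control.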

[6] = biological target: Cytochrome P450 2C9 (Homo sapiens) (UniProt P11712); test: qHTS Assay for Inhibitors and Substrates of Cytochrome P450 2C9 (AID 883; active = well fitted curve in the direction sought with a large enough effect; an effect the other way counts as inactive or inconclusive; also: % is scaled to controls: 0 for no effect and ±100 for the full control effect; nearly all actives have a fitted effect of over 60% in size)
Method in brief: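 Human CYP2C9 (10nM) with Luciferin-H at 100uM (its KM) in 25mM KPO4; compound preincubated 10 min at 37C, then NADPH regeneration for 60 min at 37C. Luciferin read by luminescence after detection reagent; normalized to 57uM sulphaphenazole as full inhibition.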

[7] = biological target: Cytochrome P450 2D6 (Homo sapiens) (UniProt P10635); test: qHTS Assay for Inhibitors and Substrates of Cytochrome P450 2D6 (AID 891; active = well fitted curve in the direction sought with a large enough effect; an effect the other way counts as inactive or inconclusive;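 also: luciferin methyl ether substrate demethylated by CYP2D6 with NADPH regeneration; % is scaled to controls: 0 for no effect and ±100 for the full control effect; nearly all actives have a fitted effect of over 60% in size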)
Cytochrome P450 2D6 (Homo sapiens), sequence (P10635 whole entry, looked up): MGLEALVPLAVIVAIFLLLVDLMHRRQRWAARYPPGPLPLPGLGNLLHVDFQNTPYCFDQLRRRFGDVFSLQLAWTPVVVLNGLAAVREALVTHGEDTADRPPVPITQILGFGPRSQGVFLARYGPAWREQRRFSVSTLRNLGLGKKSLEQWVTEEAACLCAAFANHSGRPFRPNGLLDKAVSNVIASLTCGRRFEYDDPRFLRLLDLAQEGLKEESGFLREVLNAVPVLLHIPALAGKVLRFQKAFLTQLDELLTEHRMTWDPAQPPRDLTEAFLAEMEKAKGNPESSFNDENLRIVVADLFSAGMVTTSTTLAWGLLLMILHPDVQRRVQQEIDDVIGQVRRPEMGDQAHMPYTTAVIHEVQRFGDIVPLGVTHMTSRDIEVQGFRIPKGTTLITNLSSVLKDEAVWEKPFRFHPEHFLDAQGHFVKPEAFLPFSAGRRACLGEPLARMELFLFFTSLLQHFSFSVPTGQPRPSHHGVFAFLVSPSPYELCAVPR
Method in brief: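 Human CYP2D6 (5 nM) with 30 uM Luciferin-ME EGE (at Km) in 100 mM KPO4, compound preincubated 10 min, then NADPH regeneration system for 60 min at room temperature. Luciferin read by luminescence; normalized to 1.43 uM quinidine.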

[8] = biological target: Cytochrome P450 2C19 (Homo sapiens) (UniProt P33261); test: qHTS Assay for Inhibitors and Substrates of Cytochrome P450 2C19 (AID 899; active = well fitted curve in the direction sought with a large enough effect; an effect the other way counts as inactive or inconclusive; also: % is scaled to controls: 0 for no effect and ±100 for the full control effect; nearly all actives have a fitted effect of over 60% in size)
Cytochrome P450 2C19 (Homo sapiens), sequence (P33261 whole entry, looked up): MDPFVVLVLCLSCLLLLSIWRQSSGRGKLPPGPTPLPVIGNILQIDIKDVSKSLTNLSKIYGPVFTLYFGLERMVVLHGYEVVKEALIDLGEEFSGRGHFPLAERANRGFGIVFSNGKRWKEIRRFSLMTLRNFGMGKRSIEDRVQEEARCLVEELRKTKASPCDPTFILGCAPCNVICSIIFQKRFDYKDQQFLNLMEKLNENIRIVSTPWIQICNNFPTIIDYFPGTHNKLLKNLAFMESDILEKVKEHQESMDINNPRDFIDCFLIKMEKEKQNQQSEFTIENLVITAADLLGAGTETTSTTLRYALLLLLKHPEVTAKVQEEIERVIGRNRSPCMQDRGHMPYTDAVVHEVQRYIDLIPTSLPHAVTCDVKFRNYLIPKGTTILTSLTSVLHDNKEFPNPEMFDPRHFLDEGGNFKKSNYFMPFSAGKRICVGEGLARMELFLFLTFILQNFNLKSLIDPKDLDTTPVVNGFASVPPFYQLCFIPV
Method in brief: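 5 nM human CYP2C19 with 10uM Luciferin-H EGE (at KM) in 50mM KPO4, compound preincubated 10 min at 37C, then NADPH regeneration for 60 min at 37C. Luciferin read by luminescence after detection reagent; normalized to 57uM ketoconazole as full inhibition.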

[9] = AP1 Signaling Pathway (AID 357); settings: ME-180 AP-1-bla reporter, EGF-induced, beta-lactamase ratio, 5 h; at 7.69 µM (top of the series) unless noted;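 also: ME-180 reporter cells stimulated with EGF at its EC50 level; % is scaled to controls: 0 for no effect and ±100 for the full control effect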
Method in brief: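 In this screen, ME-180 cells in Opti-MEM with 0.5% dialyzed FBS received EC50 EGF and compound titrations for 5 h. AP-1 reporter beta-lactamase was detected via CCF4 ratio, giving AC50 for positive and negative modulators.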

[10] = biological target: Cytochrome P450 1A2 (Homo sapiens) (UniProt P05177); test: p450-cyp1a2 (AID 410; calls by dose curve; also: potency is read from the fitted curve at half-maximal effect;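 as to activity change, negative = inhibition: -100% = full effect of reference inhibitor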)
Cytochrome P450 1A2 (Homo sapiens), sequence (P05177 whole entry, looked up): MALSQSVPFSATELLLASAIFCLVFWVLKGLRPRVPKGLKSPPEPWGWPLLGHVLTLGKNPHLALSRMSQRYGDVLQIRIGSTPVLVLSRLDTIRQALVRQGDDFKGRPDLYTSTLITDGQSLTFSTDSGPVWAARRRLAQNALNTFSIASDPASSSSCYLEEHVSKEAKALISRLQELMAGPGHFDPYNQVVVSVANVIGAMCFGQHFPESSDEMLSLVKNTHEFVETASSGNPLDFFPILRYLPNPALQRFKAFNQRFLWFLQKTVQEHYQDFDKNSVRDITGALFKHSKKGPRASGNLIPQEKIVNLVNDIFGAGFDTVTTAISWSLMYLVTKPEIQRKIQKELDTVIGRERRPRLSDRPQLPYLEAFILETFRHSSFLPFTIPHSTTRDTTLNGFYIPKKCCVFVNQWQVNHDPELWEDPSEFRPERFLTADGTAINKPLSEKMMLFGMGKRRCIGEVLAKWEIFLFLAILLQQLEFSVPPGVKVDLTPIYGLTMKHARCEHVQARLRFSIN
Method in brief: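 Human CYP1A2 (20nM) demethylated Luciferin-ME at its Km (100uM) in 100mM KPO4. After 10 min compound preincubation, NADPH regeneration ran the reaction 60 min at room temperature. Luciferin was read by luminescence, normalized to 57 uM furafylline.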

[11] = Stat Signaling Pathway (AID 446); settings: ME-180 SIE beta-lactamase reporter, IL-6 stimulated, 5 h; at 7.69 µM (top of the series) unless noted;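 also: ME-180 cervical cancer cells given 40 pM IL-6 alongside compound; SIE-controlled beta-lactamase reporter measured as 460/530 nm FRET emission ratio; % is scaled to controls: 0 for no effect and ±100 for the full control effect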
Method in brief: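 IL-6/STAT signaling read in ME-180 cells via an SIE beta-lactamase reporter. Stimulus was 40 pM IL-6 (its AC50) for 5 hrs, so both activation and inhibition register.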

[12] = biological target: Guanine nucleotide-binding protein G(i) subunit alpha-1 (Homo sapiens) (UniProt P63096); test: qHTS Assay for Inhibitors of RGS12 GoLoco Motif Activity (Green Fluorophore) (AID 879; active = well fitted curve in the direction sought with a large enough effect; an effect the other way counts as inactive or inconclusive;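 also: 0% = labeled peptide with Gαi1 and full inhibition = labeled peptide alone without protein; negative values mean loss of peptide binding seen as reduced polarization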)
Guanine nucleotide-binding protein G(i) subunit alpha-1 (Homo sapiens), sequence (P63096 whole entry, looked up): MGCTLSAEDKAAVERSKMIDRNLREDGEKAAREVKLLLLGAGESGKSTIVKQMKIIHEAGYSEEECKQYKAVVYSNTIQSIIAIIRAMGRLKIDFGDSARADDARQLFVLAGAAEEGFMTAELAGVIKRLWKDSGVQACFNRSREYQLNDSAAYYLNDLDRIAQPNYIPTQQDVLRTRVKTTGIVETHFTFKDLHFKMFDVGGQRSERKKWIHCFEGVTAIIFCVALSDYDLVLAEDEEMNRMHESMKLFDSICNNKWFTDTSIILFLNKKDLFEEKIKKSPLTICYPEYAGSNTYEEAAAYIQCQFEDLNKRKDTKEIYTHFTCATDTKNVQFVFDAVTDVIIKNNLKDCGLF
Method in brief: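 Fluorescence polarization assay: 50 nM Gαi1 with 10 nM FITC-labeled RGS12 GoLoco peptide in 10 mM Tris pH 7.5, 150 mM NaCl, 0.1 mM GDP, 0.05% NP40, 10 min at room temperature with compound.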

[13] = biological target: Cytochrome P450 3A4 (Homo sapiens) (UniProt P08684); test: qHTS Assay for Activators of Cytochrome P450 3A4 (AID 885; active = well fitted curve in the direction sought with a large enough effect; an effect the other way counts as inactive or inconclusive; also: nearly all actives have a fitted effect of over 65% in size)
Method in brief: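 Quantitative HTS format: compounds preincubated with 20nM human CYP3A4 and Luciferin-PPXE substrate at KM, reaction started by NADPH regeneration, stopped after 60 min, luciferase luminescence read 20 min later.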

[14] = qHTS Assay for Identification of Small Molecule Agonists for Thrombopoietin (TPO) Signaling Pathway (AID 917; active = well fitted curve in the direction sought with a large enough effect; an effect the other way counts as inactive or inconclusive; also: % is scaled to controls: 0 for no effect and ±100 for the full control effect)
Method in brief: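 Murine Ba/F3 cells stably expressing human TPO receptor and a Glycoprotein IIb promoter–luciferase reporter were IL-3-starved overnight, then treated with compounds plus TPO (26 pM final, its EC50) for 24 hrs at 37 C; luminescence was read.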

[15] = biological target: Muscarinic acetylcholine receptor M1 (Rattus norvegicus) (UniProt P08482); test: qHTS Assay for Antagonists of Acetylcholine Muscarinic M1 Receptor: Kinetic Measurement of Intracellular Calcium Response (AID 943; active = well fitted curve in the direction sought with a large enough effect; an effect the other way counts as inactive or inconclusive;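 also: Fluo-4 calcium signal as peak divided by basal fluorescence over 4 min; nearly all actives have a fitted effect of over 75% in size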)
Muscarinic acetylcholine receptor M1 (Rattus norvegicus), sequence (P08482 whole entry, looked up): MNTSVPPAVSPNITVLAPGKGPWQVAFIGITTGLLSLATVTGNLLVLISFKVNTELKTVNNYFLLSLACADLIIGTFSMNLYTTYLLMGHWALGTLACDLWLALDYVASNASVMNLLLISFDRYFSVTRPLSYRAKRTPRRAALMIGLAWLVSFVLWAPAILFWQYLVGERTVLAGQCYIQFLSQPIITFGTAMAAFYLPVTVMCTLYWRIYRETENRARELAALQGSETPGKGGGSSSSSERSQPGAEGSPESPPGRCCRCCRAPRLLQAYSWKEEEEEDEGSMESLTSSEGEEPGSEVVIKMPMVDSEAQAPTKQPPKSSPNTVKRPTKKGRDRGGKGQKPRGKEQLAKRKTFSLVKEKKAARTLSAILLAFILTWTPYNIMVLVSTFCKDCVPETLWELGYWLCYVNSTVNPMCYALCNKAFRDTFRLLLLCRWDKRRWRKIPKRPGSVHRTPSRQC
Method in brief: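 CHO cells stably expressing rat M1 were loaded with no-wash Fluo-4 dye for 1 h at 37C, pre-incubated 10 min with compound, then challenged with EC80 carbachol (100 nM final); kinetic calcium read 4 min, peak/basal ratio.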

[16] = biological target: Muscarinic acetylcholine receptor M1 (Rattus norvegicus) (UniProt P08482); test: qHTS Assay for Antagonists of Acetylcholine Muscarinic M1 Receptor: Measurement of IP-One Response (AID 944; active = well fitted curve in the direction sought with a large enough effect; an effect the other way counts as inactive or inconclusive; also: nearly all actives have a fitted effect of over 75% in size)
Method in brief: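 CHO cells expressing rat M1 receptor, recovered overnight, were pre-incubated 10 min with compound, then stimulated 30 min with carbachol at EC80 (200 nM) in LiCl-containing buffer, pH 7.4. IP1 accumulation was read by HTRF (620/665 nm).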

[17] = biological target: Pyruvate kinase (Leishmania mexicana) (UniProt Q27686); test: qHTS Validation Assay for Inhibitors of Leishmania Mexicana Pyruvate Kinase (AID 945; active = well fitted curve in the direction sought with a large enough effect; an effect the other way counts as inactive or inconclusive;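 also: 0% = DMSO only neutral control wells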)
Pyruvate kinase (Leishmania mexicana), sequence (Q27686 2-499 E452W): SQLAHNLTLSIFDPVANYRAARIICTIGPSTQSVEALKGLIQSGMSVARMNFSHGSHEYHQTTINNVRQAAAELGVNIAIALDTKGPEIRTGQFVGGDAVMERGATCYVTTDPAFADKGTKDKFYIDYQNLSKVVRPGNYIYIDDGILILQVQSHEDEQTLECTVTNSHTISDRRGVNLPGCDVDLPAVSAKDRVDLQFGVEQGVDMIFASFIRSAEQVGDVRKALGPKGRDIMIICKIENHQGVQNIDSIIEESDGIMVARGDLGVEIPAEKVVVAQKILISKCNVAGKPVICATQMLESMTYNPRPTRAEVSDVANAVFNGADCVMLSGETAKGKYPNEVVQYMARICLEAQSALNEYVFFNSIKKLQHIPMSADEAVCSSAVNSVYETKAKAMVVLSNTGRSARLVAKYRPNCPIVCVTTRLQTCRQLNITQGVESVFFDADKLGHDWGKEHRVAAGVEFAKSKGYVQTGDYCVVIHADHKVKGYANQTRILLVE
Method in brief: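 The enzyme is a highly purified E451W mutant of LmPYK used at 0.2 nM. It converts 0.5 mM PEP and 0.1 mM ADP over 1 h at room temperature; product ATP is quantified by luciferase luminescence relative to DMSO controls.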

[18] = biological target: Pyruvate kinase PKM (Homo sapiens) (UniProt P14618); test: qHTS Assay for Activators of Human Muscle Pyruvate Kinase (AID 954; active = well fitted curve in the direction sought with a large enough effect, not every such curve was filed as active;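 also: 0% = uninhibited enzyme and -100% = no enzyme or full thiadiazolimine inhibition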)
Method in brief: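 Enzyme was run at intermediate activity so both inhibitors and activators could be detected. ATP formed from ADP and PEP by 0.1 nM human PKM2 during a 1 h room-temperature incubation was quantified by coupled luciferase luminescence.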

[19] = biological target: Alpha-galactosidase (Coffea arabica) (UniProt Q42656); test: Counterscreen for Glucocerebrosidase Inhibitors: qHTS Assay for Coffee Bean alpha-Galactosidase at pH 4.5 (AID 957; active = well fitted curve in the direction sought with a large enough effect; an effect the other way counts as inactive or inconclusive;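 also: plate controls were enzyme alone for no effect and no enzyme for full effect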)
Alpha-galactosidase (Coffea arabica), sequence (Q42656 whole entry, looked up): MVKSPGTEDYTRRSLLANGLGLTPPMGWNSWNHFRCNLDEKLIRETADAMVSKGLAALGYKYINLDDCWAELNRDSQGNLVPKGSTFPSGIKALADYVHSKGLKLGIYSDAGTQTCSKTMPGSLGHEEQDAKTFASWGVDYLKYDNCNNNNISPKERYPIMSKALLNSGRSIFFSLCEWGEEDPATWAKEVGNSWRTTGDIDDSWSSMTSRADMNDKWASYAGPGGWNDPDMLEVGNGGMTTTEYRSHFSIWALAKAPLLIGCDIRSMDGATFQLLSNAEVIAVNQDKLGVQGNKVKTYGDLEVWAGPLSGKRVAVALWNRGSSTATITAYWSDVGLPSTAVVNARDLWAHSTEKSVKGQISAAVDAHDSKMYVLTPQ
Method in brief: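 Green coffee bean enzyme (2 nM final) was incubated with compounds (0.7 nM to 77 uM) and 4-methylumbelliferyl alpha-D-galactopyranoside (80 uM final) in 50 mM citric acid, 0.005% Tween-20, pH 4.5, 20 min at room temperature; AC50 from Hill fits.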

[20] = biological target: Alpha-galactosidase A (Homo sapiens) (UniProt P06280); test: Counterscreen for Glucocerebrosidase Inhibitors: qHTS Assay for Human alpha-Galactosidase at pH 4.5 (AID 992; active = well fitted curve in the direction sought with a large enough effect; an effect the other way counts as inactive or inconclusive; also: 0% is about no effect)
Method in brief: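 Read-out is 4-methylumbelliferone fluorescence (365 nm excitation, 440 nm emission) after a pH 10 NaOH/glycine stop. Reactions held 2 nM enzyme and 80 uM substrate at pH 4.5 for 20 min at room temperature.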

[21] = biological target: alpha-glucosidase (Oryza sativa, rice) (UniProt Q653V4); test: Counterscreen for Glucocerebrosidase Inhibitors: qHTS Assay for Rice alpha-Glucosidase at pH 5.0 (AID 997; active = well fitted curve in the direction sought with a large enough effect; an effect the other way counts as inactive or inconclusive;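 also: 0% = full activity with enzyme and -100% = basal without enzyme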)
Method in brief: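 Rice alpha-glucosidase (4 nM final) with 400 uM 4-methylumbelliferyl-alpha-D-glucopyranoside in citrate buffer pH 5.0, 20 min at room temperature, stopped at pH 10; fluorescence 365/440 nm, compounds 0.7 nM–77 uM, AC50 from Hill fits.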

[22] = biological target: Alpha-galactosidase (Coffea arabica) (UniProt Q42656); test: Counterscreen for Glucocerebrosidase Inhibitors: qHTS Assay for Coffee Bean alpha-Galactosidase at pH 5.9 (AID 998; active = well fitted curve in the direction sought with a large enough effect; an effect the other way counts as inactive or inconclusive;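 also: plate controls were uninhibited enzyme for no effect and no-enzyme basal signal for full effect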)
Method in brief: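 Green coffee bean enzyme (2 nM) with 4-methylumbelliferyl alpha-D-galactopyranoside (80 uM) in 50 mM citric acid, 0.005% Tween-20, pH 5.9, 20 min at room temperature; compounds 0.7 nM–77 uM. Stopped at pH 10, fluorescence Ex365/Em440; Hill-fit AC50.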

[23] = qHTS Assay for Identification of Small Molecule Agonists for Hypoxia Response Element Signaling Pathway (AID 914; active = well fitted activation curve with a large enough effect in the signal ratio, with a control signal flat, not every such curve was filed as active; the % refers to the signal ratio; also: % of control where 0% means no effect); settings: ME-180 (cervical carcinoma) HRE-bla reporter, beta-lactamase ratio, CoCl2, 17 h; active compounds read high
Method in brief: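 Cells were plated overnight, pin-dosed with compound in a titration series, co-stimulated with EC50 CoCl2 and incubated 17 hours at 37 degrees Celsius. CCF4 substrate was then loaded, and AC50 values came from the 460nm/530nm ratio.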

NNc1c(C(N)=O)c2c(N)ncnc2n1[C@@H]1O[C@H](CO)[C@@H](O)[C@@H]1O
inactive: activity change, negative = inhibition [1] 6.43% | Potency [2] > 46 µM | Potency [3] > 9.22 µM | activity change, negative = inhibition [4] -2.85% [at 11.4 µM] | outcome [5] | activity change, negative = inhibition [6] -2.73% [at 11.4 µM] | Potency [7] | Potency [8]

C[Se]C[C@@H](N)C(=O)O
inactive: activity change, negative = inhibition [9] 1.98% [at 38 µM] | Potency [10] | activity, negative = inhibition [11] -28.4% [at 38 µM] | Potency [2] > 46 µM | Potency [3] > 46 µM | Potency [4] | outcome [5] | outcome [12] | Potency [13] | Potency [8] | outcome [14] | Potency [15] | Potency [16] | outcome [17] | outcome [18] | outcome [19] | outcome [20] | outcome [21] | outcome [22]

COC(=O)c1c(C)ccc2c(O)c3c(cc12)C(=O)c1c2c(cc(O)c1C3=O)[C@@]1(C)O[C@@](C)(O2)[C@@H](O)[C@H](N(C)C)[C@H]1O
inactive: activity change, negative = inhibition [1] -7.69% | activity, negative = inhibition [11] 10.6% | Potency [2] > 46 µM | Potency [3] > 9.22 µM | activity change, negative = inhibition [4] -7.99% [at 11.4 µM] | outcome [5]
active: Potency [10] 5.01 µM

COc1cccc2c1C(=O)c1c(O)c3c(c(O)c1C2=O)C[C@](O)(/C(C)=N\O)C[C@@H]3O[C@H]1C[C@H](N)[C@@H](O)[C@H](C)O1
inactive: activity change, negative = inhibition [9] 26.1% | activity change, negative = inhibition [1] -24.2% | Potency [2] > 46 µM | activity change, negative = inhibition [4] -16.4% [at 11.4 µM] | outcome [5]

Nc1nc(N)c(N=Nc2ccc([As](=O)(O)O)cc2)c(=O)[nH]1
inactive: activity change, negative = inhibition [9] 6.48% | activity change, negative = inhibition [10] -14.9% [at 2.29 µM] | activity, negative = inhibition [11] 0.893% | Potency [2] > 46 µM | Potency [3] > 9.22 µM | activity change, negative = inhibition [4] 5.04% [at 11.4 µM] | outcome [5]

CC(C)[C@@]1(NC(=O)[C@@H]2C=C3c4cccc5[nH]cc(c45)C[C@@H]3N(C)C2)O[C@]2(O)[C@H]3CCCN3C(=O)[C@H](Cc3ccccc3)N2C1=O
inactive: activity change, negative = inhibition [9] -14% [at 38 µM] | activity change, negative = inhibition [1] 4.28% [at 38 µM] | activity, negative = inhibition [11] 8.76% [at 38 µM] | Potency [2] > 46 µM | Potency [3] > 46 µM | Potency [4] | outcome [5] | Potency [7] | Potency [8]

NNc1nncn1N
inactive: activity change, negative = inhibition [9] 17.5% | activity, negative = inhibition [11] 18.4% | Potency [2] > 46 µM | Potency [3] > 9.22 µM | activity change, negative = inhibition [4] 3.94% [at 11.4 µM] | outcome [5]

O=C(O)C(=O)Cc1ccc2c(c1)OCO2
inactive: activity change, negative = inhibition [9] 6.13% | activity, negative = inhibition [11] 3.17% | Potency [2] > 46 µM | Potency [3] > 9.22 µM | activity change, negative = inhibition [4] 4.31% [at 11.4 µM] | outcome [5] | Potency [8] | activation [23] -7.84%

CN(C)CCCc1c[nH]c2ccccc12
inactive: activity change, negative = inhibition [9] -7.94% | activity change, negative = inhibition [1] -13% | activity, negative = inhibition [11] 1.91% | Potency [2] > 46 µM | Potency [3] > 9.22 µM | activity change, negative = inhibition [4] 3.98% [at 11.4 µM] | outcome [5]

COc1cc([C@@H](O)CN)ccc1O
inactive: activity change, negative = inhibition [9] -3.13% [at 38 µM] | Potency [10] | activity, negative = inhibition [11] 3.87% [at 38 µM] | Potency [2] > 46 µM | Potency [3] > 46 µM | Potency [4] | outcome [5] | outcome [12] | outcome [14] | Potency [16] | outcome [17] | outcome [18] | outcome [19] | outcome [20] | outcome [21] | outcome [22]
